The full data set covers some 6,500 targets. This sample favours those with a hit. About 2% of all pairs of compound and target were hits.

The values that follow come from the supplement of paper PMC11006884.

UniProt Q9Y613, sequence (Q9Y613 whole entry, looked up): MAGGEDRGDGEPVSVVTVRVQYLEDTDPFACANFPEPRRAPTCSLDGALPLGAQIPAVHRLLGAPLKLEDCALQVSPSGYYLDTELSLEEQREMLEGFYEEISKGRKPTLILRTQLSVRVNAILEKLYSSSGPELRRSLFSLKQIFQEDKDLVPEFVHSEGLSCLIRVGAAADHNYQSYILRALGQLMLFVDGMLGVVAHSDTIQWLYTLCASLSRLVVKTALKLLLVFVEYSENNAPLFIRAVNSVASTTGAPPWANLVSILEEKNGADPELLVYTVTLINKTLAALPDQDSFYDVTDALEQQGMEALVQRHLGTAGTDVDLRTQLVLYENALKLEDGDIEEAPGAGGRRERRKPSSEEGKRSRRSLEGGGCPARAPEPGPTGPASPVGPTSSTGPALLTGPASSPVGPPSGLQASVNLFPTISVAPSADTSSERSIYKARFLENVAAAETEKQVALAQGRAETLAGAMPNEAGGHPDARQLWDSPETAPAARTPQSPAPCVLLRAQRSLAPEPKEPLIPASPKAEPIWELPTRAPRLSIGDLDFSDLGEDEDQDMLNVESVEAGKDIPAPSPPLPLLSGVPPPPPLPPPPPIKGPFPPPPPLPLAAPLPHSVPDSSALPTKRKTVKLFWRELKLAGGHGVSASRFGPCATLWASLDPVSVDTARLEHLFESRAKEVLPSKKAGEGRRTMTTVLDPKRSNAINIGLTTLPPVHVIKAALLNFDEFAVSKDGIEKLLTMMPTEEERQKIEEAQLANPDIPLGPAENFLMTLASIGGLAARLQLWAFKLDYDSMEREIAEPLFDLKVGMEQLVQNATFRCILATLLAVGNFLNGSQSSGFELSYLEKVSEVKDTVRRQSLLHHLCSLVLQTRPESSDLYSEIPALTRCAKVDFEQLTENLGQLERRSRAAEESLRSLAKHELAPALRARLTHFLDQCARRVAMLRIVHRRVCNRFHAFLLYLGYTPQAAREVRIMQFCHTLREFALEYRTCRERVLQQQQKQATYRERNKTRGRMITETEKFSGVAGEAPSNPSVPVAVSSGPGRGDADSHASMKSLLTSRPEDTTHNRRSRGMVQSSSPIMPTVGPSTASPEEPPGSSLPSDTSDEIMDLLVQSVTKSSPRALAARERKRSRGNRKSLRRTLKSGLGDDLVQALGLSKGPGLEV
UniProt Q9H6R4, sequence (Q9H6R4 whole entry): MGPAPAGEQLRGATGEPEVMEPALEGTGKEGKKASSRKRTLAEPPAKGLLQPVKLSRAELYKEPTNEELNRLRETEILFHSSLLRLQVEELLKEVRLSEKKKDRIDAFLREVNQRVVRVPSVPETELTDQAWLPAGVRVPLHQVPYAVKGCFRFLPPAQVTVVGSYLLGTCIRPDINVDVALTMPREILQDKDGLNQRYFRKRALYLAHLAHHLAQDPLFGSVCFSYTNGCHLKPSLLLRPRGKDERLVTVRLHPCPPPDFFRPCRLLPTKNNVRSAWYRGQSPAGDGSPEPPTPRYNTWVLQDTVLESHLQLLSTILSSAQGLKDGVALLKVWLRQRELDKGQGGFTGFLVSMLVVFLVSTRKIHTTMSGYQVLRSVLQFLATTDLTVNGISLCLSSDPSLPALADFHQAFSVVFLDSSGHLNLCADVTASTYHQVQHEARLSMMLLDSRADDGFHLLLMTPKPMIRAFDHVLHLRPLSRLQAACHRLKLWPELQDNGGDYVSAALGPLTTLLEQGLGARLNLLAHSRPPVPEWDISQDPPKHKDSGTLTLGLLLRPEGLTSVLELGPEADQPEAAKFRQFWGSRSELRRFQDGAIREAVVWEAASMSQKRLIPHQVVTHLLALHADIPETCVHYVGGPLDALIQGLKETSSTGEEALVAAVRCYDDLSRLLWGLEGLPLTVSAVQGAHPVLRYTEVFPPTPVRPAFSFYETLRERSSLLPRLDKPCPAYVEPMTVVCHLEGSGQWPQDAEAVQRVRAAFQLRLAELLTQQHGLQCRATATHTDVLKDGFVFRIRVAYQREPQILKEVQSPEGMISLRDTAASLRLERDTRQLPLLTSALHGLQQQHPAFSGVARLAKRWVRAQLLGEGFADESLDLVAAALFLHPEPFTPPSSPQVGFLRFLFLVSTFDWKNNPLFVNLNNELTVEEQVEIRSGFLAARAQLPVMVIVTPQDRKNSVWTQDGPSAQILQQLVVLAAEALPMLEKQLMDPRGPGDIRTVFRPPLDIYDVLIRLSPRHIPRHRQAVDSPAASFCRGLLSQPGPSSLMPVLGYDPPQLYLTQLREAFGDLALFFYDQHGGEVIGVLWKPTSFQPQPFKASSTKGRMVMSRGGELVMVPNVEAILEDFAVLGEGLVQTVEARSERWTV
UniProt Q9Y2R4, sequence (Q9Y2R4 whole entry): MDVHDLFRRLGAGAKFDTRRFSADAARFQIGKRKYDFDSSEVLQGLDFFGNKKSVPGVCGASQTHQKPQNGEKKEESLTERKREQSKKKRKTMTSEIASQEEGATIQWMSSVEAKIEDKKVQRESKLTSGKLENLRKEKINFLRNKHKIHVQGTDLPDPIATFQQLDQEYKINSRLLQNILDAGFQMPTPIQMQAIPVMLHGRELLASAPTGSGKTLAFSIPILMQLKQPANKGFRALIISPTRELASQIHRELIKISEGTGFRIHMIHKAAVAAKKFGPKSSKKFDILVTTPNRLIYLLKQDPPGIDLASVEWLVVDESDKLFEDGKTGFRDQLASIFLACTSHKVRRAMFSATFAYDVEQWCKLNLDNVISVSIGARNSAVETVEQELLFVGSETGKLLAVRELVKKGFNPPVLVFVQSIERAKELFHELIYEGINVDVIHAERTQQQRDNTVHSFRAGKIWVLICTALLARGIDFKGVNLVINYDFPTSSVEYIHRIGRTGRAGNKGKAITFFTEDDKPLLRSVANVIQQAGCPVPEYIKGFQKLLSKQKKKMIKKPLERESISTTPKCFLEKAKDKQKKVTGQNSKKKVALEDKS
UniProt Q9NPI1, sequence (Q9NPI1 whole entry, looked up): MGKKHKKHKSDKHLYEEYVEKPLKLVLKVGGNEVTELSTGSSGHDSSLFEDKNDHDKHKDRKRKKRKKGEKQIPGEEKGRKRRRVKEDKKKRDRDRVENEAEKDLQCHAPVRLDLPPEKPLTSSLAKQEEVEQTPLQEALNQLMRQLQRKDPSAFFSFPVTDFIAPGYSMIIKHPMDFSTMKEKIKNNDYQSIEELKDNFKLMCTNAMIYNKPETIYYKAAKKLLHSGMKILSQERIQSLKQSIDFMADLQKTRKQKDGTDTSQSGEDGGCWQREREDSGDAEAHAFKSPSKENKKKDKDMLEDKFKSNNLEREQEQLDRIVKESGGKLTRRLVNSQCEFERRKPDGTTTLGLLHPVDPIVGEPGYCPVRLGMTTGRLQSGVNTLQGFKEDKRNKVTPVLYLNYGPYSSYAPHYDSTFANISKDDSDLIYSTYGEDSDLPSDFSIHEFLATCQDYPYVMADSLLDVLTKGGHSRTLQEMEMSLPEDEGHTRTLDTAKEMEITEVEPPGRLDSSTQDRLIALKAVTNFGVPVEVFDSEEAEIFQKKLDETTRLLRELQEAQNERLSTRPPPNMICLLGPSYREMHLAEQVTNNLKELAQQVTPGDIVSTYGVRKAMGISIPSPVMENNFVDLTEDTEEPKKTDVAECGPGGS
UniProt Q9Y496, sequence (Q9Y496 whole entry): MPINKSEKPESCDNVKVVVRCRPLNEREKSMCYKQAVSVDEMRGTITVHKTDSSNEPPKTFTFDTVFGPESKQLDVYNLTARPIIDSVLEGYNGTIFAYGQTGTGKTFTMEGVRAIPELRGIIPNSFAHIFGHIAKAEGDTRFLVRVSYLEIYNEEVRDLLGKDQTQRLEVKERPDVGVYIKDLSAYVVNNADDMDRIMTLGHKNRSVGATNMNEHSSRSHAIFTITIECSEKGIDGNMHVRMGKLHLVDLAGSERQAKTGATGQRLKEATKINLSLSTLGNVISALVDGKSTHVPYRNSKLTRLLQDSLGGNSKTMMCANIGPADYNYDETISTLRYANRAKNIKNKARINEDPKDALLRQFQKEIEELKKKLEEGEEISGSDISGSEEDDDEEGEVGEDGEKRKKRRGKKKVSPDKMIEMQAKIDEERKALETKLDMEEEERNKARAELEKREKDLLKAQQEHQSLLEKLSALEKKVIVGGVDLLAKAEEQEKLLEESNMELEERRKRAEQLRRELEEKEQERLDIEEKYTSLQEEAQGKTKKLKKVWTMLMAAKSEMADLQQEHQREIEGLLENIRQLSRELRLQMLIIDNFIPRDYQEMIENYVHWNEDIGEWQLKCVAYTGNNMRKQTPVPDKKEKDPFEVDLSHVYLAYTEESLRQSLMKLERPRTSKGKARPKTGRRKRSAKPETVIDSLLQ
UniProt Q9UK45, sequence (Q9UK45 whole entry, looked up): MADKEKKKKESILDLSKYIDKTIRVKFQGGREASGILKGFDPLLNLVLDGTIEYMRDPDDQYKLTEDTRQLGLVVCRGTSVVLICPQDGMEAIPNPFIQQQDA
UniProt Q9H4I3, sequence (Q9H4I3 whole entry): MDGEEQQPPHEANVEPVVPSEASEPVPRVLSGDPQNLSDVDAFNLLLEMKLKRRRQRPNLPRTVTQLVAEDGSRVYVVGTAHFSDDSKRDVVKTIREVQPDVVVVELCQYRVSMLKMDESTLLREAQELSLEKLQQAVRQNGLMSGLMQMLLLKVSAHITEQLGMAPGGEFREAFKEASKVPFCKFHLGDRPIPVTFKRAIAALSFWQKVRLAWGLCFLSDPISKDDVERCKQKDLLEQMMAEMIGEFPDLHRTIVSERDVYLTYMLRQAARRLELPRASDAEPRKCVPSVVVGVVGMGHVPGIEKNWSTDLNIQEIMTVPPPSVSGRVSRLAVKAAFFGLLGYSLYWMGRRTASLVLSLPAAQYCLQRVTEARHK
UniProt Q9Y3C1, sequence (Q9Y3C1 whole entry): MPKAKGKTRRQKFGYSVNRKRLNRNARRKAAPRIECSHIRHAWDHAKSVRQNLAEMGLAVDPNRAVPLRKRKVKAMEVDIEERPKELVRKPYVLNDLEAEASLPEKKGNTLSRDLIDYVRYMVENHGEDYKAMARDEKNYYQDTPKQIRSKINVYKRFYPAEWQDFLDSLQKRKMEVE

Compound in this assay: COC(=O)C#Cc1ccccc1 [methyl 3-phenylpropiolate]
The assay can be described thus: log2 ratio of iodoacetamide-alkyne labeling of the cysteine site, DMSO over compound (competition); higher = stronger covalent engagement of the cysteine by the compound, active = 1 or more. The following applies: 500 µM; treatment time 1 h; system: HEK293T cell lysate. In a few lines: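 Three replicates, each with duplicate channels, were prepared from HEK293T lysate (2 mg/mL) treated with vehicle or electrophile at 500 µM for 1 h at ambient temperature. Iodoacetamide alkyne was then applied for 1 h, and samples were clicked to sCIP-TMT reagents, pooled, trypsin-digested overnight at 37 °C, enriched on streptavidin, acid-eluted and analysed on Orbitrap Eclipse LC-MS/MS with FAIMS, with FragPipe quantification. The log2 competition ratio per cysteine is the mean control-channel divided by the mean compound-channel reporter intensity. Cysteines quantified in only one replicate were left out.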
For the target UNC45A C34 (UniProt Q9H3U1), the “log2 ratio of iodoacetamide-alkyne labeling” value (shortened to “log2 ratio”) was 0.0992 (inactive).

As to NFU1 C213 (UniProt Q9UMS0), the “log2 ratio” value was 0.895 (inactive).

With LSM7 C76 (UniProt Q9UK45), the “log2 ratio” value is 0.0557 (inactive).

NOL6 C1034 (UniProt Q9H6R4): the “log2 ratio” value is 1.81 (active).

Turning to TRABD C287 (UniProt Q9H4I3), the “log2 ratio” value was 0.0519 (inactive).

In the case of FAM120C C14 (UniProt Q9NX05), the “log2 ratio” value was 0.327 (inactive).

With DCTN4 C41 (UniProt Q9UJW0), the “log2 ratio” value is 0.309 (inactive).

Regarding GSTK1 C176 (UniProt Q9Y2Q3), the “log2 ratio” value is 0.387 (inactive).

In the case of UniProt Q9BXJ9_C465, the “log2 ratio” value was 0.109 (inactive).

In the case of PRR12 C322 (UniProt Q9ULL5), the “log2 ratio” value is 0.259 (inactive).

In the case of ACIN1 C691 (UniProt Q9UKV3), the “log2 ratio” value is 0.212 (inactive).

Regarding FHOD1 C31 (UniProt Q9Y613), the “log2 ratio” value is 0.248 (inactive).

For the target HOOK1 C432 (UniProt Q9UJC3), the “log2 ratio” value was 0.385 (inactive).

With RNF126 C229 (UniProt Q9BV68), the “log2 ratio” value is -0.457 (inactive).

As to DDX52 C536 (UniProt Q9Y2R4), the “log2 ratio” value is 0.566 (inactive).

Consider KIF3A C621 (UniProt Q9Y496), for which the “log2 ratio” value was 0.962 (inactive).

As for CHORDC1 C5 (UniProt Q9UHD1), the “log2 ratio” value is -0.0481 (inactive).

Take RCC2 C428 (UniProt Q9P258): the “log2 ratio” value is 0.696 (inactive).

For JMJD4 C101 (UniProt Q9H9V9), the “log2 ratio” value is 0.898 (inactive).

As to MDN1 C3492 (UniProt Q9NU22), the “log2 ratio” value is 0.35 (inactive).

In the case of POLDIP2 C143 (UniProt Q9Y2S7), the “log2 ratio” value was 0.786 (inactive).

As to UniProt Q9Y520_C223, the “log2 ratio” value is 0.239 (inactive).

On to GPATCH8 C569 (UniProt Q9UKJ3), for which the “log2 ratio” value was 0.815 (inactive).

On to UniProt Q9Y3B4_C83, for which the “log2 ratio” value is 0.2 (inactive).

For UBQLN4 C29 (UniProt Q9NRR5), the “log2 ratio” value was 1.12 (active).

For RACGAP1 C419 (UniProt Q9H0H5), the “log2 ratio” value is 0.303 (inactive).

On to NOP16 C36 (UniProt Q9Y3C1), for which the “log2 ratio” value is 1.12 (active).

As to LARS C554 (UniProt Q9P2J5), the “log2 ratio” value is 1.74 (active).

Consider UniProt Q9HBK9_C32, for which the “log2 ratio” value was 1.1 (active).

Take WIPI2 C393 (UniProt Q9Y4P8): the “log2 ratio” value is 1.22 (active).

Take UBE2O C406 (UniProt Q9C0C9): the “log2 ratio” value was 1.46 (active).

Take RRBP1 C892 (UniProt Q9P2E9): the “log2 ratio” value is 0.291 (inactive).

Regarding OPA3 C164 (UniProt Q9H6K4), the “log2 ratio” value is 0.331 (inactive).

As for BAZ1B C953 (UniProt Q9UIG0), the “log2 ratio” value was 1.28 (active).

As for LANCL2 C49 (UniProt Q9NS86), the “log2 ratio” value is -0.064 (inactive).

For the target TES C196 (UniProt Q9UGI8), the “log2 ratio” value was 0.308 (inactive).

For DDX20 C524 (UniProt Q9UHI6), the “log2 ratio” value was 0.6 (inactive).

DAXX C720 (UniProt Q9UER7): the “log2 ratio” value was 1.35 (active).

Turning to BRD7 C338 (UniProt Q9NPI1), the “log2 ratio” value was 1.01 (active).

Consider FTO C326 (UniProt Q9C0B1), for which the “log2 ratio” value is 0.0865 (inactive).
